Six molecules from PubChem BioAssay (NCATS) can be followed below.

Unmarked numbers belong to inactive results. Results filed as inconclusive are left out. Activity calls are given as the source filed them. Calls come from the whole dose curve; as a rule, active = well fitted curve in the direction sought with a large enough effect; inconclusive = small, poorly fitted or top-dose-only effect, or another doubt; inactive = no such curve, though single readings can be large; an effect the other way counts as inactive or inconclusive.

Experiment [1] can be described thus: OV-SAHO Cancer Cell Toxicity qHTS against the NCATS CANVASS Library (AID 1347348). Note: nearly all actives have a fitted effect of over 55% in size. Note: potency is the fitted concentration of half-maximal effect. In short, it runs like this: (§1)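 Following a 4 h pre-incubation of 1000 seeded cells, compounds were pinned in an 11-pnt dilution series and left for 72 h; viability then came from CellTiter-Glo.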
For orientation: qHTS replaces the single test concentration by a dilution series.

A short description of experiment [2]: SW1088 Cancer Cell Toxicity qHTS against the NCATS CANVASS Library (AID 1347350). Note: nearly all actives have a fitted effect of over 75% in size. Note: potency is the fitted concentration of half-maximal effect. Put shortly:
as §1

Experiment [3] in a line: A2780 Cisplatin Sensitive Ovarian Cancer Cell Toxicity qHTS against the NCATS CANVASS Library (AID 1347353). Note: nearly all actives have a fitted effect of over 60% in size. Note: potency is the fitted concentration of half-maximal effect. Put shortly:
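Seventy-two-hour exposure of cisplatin-sensitive A2780 ovarian cells to an 11-concentration qHTS series; cytotoxicity is inferred from loss of ATPLite luminescence. Bortezomib titration served as positive control.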

The nature of experiment [4]: HPAF-II 12hr Apoptosis Induction qHTS against the NCATS CANVASS Library (AID 1347358). Note: potency is the fitted concentration of half-maximal effect. In short, it runs like this: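 Apoptosis in HPAF-II pancreatic cancer cells is scored as caspase 3/7 luminescence following a 12-hour exposure to an 11-point compound series.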
The nature of experiment [5]: HEK293 24hr Apoptosis Induction qHTS against the NCATS CANVASS Library (AID 1347359). In short, it runs like this: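 HEK293 cells (500/well, DMEM + 10% FBS) were exposed to compounds in an 11-point series for 24 hours at 37 degrees C, then caspase-3/7 activity was read by Caspase-Glo DEVD luciferase luminescence after 15 min.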
Experiment [6] deals with Luciferin 4-monooxygenase (Photinus pyralis) (UniProt P08659). Briefly: Firefly luciferase counterscreen qHTS: Assay Interference Panel against the NCATS CANVASS Library (AID 1347363). Note: series mostly up to about 57 µM. Put shortly: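 Purified P. pyralis luciferase was added to compounds (11-point series) preincubated 15 min at room temperature with substrate containing 0.013 mM D-luciferin and 0.013 mM ATP; luminescence was read after 5 min.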
Sequence of Luciferin 4-monooxygenase (Photinus pyralis) (P08659 whole entry, looked up): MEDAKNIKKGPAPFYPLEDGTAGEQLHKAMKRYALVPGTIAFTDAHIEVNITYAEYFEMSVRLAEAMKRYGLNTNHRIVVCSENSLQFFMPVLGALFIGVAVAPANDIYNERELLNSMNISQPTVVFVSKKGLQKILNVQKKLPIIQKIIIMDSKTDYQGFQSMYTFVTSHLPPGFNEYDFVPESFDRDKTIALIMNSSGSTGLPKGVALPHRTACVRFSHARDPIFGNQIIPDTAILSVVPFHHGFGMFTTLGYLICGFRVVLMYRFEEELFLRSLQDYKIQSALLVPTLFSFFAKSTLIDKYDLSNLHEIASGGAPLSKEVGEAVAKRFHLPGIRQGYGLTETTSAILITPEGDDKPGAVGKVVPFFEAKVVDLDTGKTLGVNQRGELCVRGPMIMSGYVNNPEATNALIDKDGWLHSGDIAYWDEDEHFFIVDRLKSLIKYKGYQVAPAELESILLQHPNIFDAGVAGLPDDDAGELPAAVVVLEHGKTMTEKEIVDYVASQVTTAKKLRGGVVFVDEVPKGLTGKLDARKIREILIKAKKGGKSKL
In general terms: A counterscreen serves to expose hits that act by an unwanted route or on another target.

Experiment [7] is described as follows: KB-8-5-11 Cancer Cell Toxicity qHTS against the NCATS CANVASS Library (AID 1347364). Note: nearly all actives have a fitted effect of over 75% in size. Note: potency is the fitted concentration of half-maximal effect. Put shortly: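 Natural products were titrated in 11 points onto KB-8-5-11 cells, 500 per well, and cytotoxicity was scored from CellTiter-Glo luminescence after 72 hr culture.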
Experiment [8] is described as follows: SDT Cancer Cell Toxicity qHTS against the NCATS CANVASS Library (AID 1347365). Note: nearly all actives have a fitted effect of over 60% in size. Note: potency is the fitted concentration of half-maximal effect. Put shortly: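 Dispense 500 SDT cells per well; pin-transfer compounds; incubate 72 hr at 37C, 5% CO2, 95% RH; add CellTiterGlo and read luminescence.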
Experiment [9] can be described thus: G06 Cancer Cell Toxicity qHTS against the NCATS CANVASS Library (AID 1347368). Note: nearly all actives have a fitted effect of over 60% in size. Note: potency is the fitted concentration of half-maximal effect. Put shortly:
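Cytotoxicity toward canine glioma G06 cells is scored from cellular ATP via luminescence after 72 hr compound exposure at 500 cells/well.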

Experiment [10] in a line: DH5-alpha competent E. coli microbial cell viability qHTS against the NCATS CANVASS Library (AID 1347377). Particulars: outcome: dose series up to 46.1 µM unless noted. In short, it runs like this: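 Cell viability of competent DH5-alpha E. coli is scored from ATP content by luminescence. Cells sit overnight at 37C with compound across an 11-point concentration series.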

Experiment [11] can be described thus: Inflammasome Signaling qHTS Counterscreen: IL-1-beta AlphaLISA counterscreen against the NCATS CANVASS Library (AID 1347381).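 Note: cell-free check with purified IL-1β in medium and no THP-1 cells; series mostly up to about 57 µM.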 Put shortly:
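To flag interference with the AlphaLISA read-out, a known amount of purified IL-1-beta (4 pg) replaced cell supernatant. Detection used anti-IL-1-beta acceptor beads, biotinylated antibody and streptavidin donor beads at room temperature.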

Experiment [12] in a line: qHTS for Activators of p53 Stress Response Pathway screened against the NCATS CANVASS Library (AID 1347388). Put shortly: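 p53RE-bla HCT-116 cells (4000/well) were plated 5 h at 37C, exposed to compounds for 16 h at 37C over an 11-point concentration series, then loaded with CCF4 for 2 h at room temperature; 460/530 nm emission ratio read.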
The nature of experiment [13]: qHTS for activators of Nrf2/ARE signaling pathway screened against the NCATS CANVASS Library (AID 1347391). Note: nearly all actives have a fitted effect of over 60% in size. In short, it runs like this: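 Cells carrying an ARE-driven beta-lactamase reporter (HepG2 background) are dosed for 16 h, then stained with CCF4. Cell viability in the same wells is measured by CellTiter-Glo luminescence.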
A short description of experiment [14]: qHTS for inhibitors of ER calcium dysfunction: SERCaMP assay screened against the NCATS CANVASS Library (AID 1347393). Note: nearly all actives have a fitted effect of over 40% in size. Note: potency is the fitted concentration of half-maximal effect. Put shortly: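 qHTS in SH-SY5Y reporter cells: 16 h compound pretreatment, 4 h thapsigargin, then secreted Gaussia luciferase measured by luminescence.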
Experiment [15] can be described thus: qHTS for inhibitors of Wild type Zika virus screened against the NCATS CANVASS Library (AID 1347396).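 Note: ATP luminescence of surviving cells so rescue from viral cell killing; series mostly up to about 46 µM.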 In short, it runs like this:
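Vero 766 cells, 1000/well, o/n attach; cpds pin-transferred (11-pt qHTS); WT Zika added; 72 h, 37C, 5% CO2; CellTiter Glo lumi. Uninfected + vehicle = 100% inhibition.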

Experiment [16] can be described thus: OV-KATE Cancer Cell Toxicity qHTS against the NCATS CANVASS Library (AID 1347345). Put shortly: as §1
Experiment [17] is described as follows: HEK-293 Cancer Cell Toxicity qHTS against the NCATS CANVASS Library (AID 1347355). For outcome: series mostly up to about 46 µM. Note: nearly all actives have a fitted effect of over 65% in size. Note: potency is the fitted concentration of half-maximal effect. In short, it runs like this: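 qHTS cytotoxicity: compounds tested in 11 concentrations on 1000 seeded cells per well over 72 h; bortezomib served as control; signal from CellTiter-Glo luminescence.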
The nature of experiment [18]: qHTS for ATAD5 Agonist screened against the NCATS CANVASS Library (AID 1347367).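 Note: luciferase reporter driven by ATAD5 which rises upon DNA damage.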 In short, it runs like this:
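Step one plated reporter cells and let them acclimate 5hr. Step two pinned compounds with MMS as positive and 0.46% DMSO as negative control. After 16hr incubation, fluorescence viability then luminescence were read.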

The nature of experiment [19]: qHTS for activators of dead-cell proteases activity screened against the NCATS CANVASS Library (AID 1347392).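 Note: luminescence from protease leaking out of membrane-damaged cells cleaving impermeant substrate; rising signal means more cytotoxicity.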 In short, it runs like this:
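HepG2 cells (2000/well) attached 18 h at 37C, then exposed 5 h to compounds (11-point qHTS). Dead-cell protease activity read as luminescence from cell-impermeant AAF-aminoluciferin substrate after 15 min at room temperature.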

The nature of experiment [20]: qHTS for Hypoxia signaling pathway (HIF-1) antagonists against the NCATS CANVASS Library (AID 1347374). Note: nearly all actives have a fitted effect of over 60% in size. Note: potency is the fitted concentration of half-maximal effect. In short, it runs like this:
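HRE-bla ME-180 cells (2,000/well, 0.5% dialyzed FBS) were pre-incubated 5 h, then given an 11-point compound series plus CoCl2 (60 uM solution as added) for 17 h at 37C. CCF4 β-lactamase read (ex 405, em 460/530 nm) after 2 h at RT.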

As for `C[C@@H]1CC[C@]2(C(=O)O)CC[C@]3(C)C(=C2[C@H]1C)CC[C@@H]1[C@@]2(C)CC[C@H](O)C(C)(C)[C@@H]2CC[C@]13C`, the Potency in experiment [1] is 11.8 µM (active); in [2], 23.7 µM (active). Moreover, the Potency entry in experiment [3], in experiment [4], in experiment [5], in experiment [6], in experiment [7] and in experiment [8] was “inactive” throughout. For the same molecule, the Potency result in experiment [9], in [12], in experiment [13] and in experiment [14] was “inactive” throughout. Moreover, the result in experiment [10], in [11] and in experiment [15] was inactive.

As to `CCC(C)=C1OC(=O)[C@H](C)[C@H](O)[C@H](Cc2cccnc2)NC(=O)C(NC(=O)c2ncccc2O)C(C)OC1=O` (stereo partly specified), the Potency entry in experiment [16], in [1], in experiment [2], in experiment [3], in experiment [17] and in [4] was “inactive” each time. Moreover, the Potency result in [6], in experiment [7], in experiment [8], in [18], in experiment [9] and in experiment [12] was “inactive” each time. Moreover, the Potency result in experiment [13] and in experiment [19] was “inactive” throughout. Further, the call in experiment [11] and in experiment [15] was inactive.

Regarding `CC[C@@H]1C[C@@]2(CC)OC(=O)[C@@]3(CC)[C@H](CC)[C@@H]1[C@@H]23`, the Potency entry in experiment [16], in experiment [1], in [2], in experiment [3], in [17] and in [5] was “inactive” in each case. In addition, the Potency result in experiment [6], in [7], in [8], in experiment [18], in experiment [9] and in experiment [20] was “inactive” each time. In addition, the Potency entry in [12], in experiment [13] and in experiment [14] was “inactive” throughout. Further, the outcome in [10], in experiment [11] and in experiment [15] was inactive.

For the molecule `COC(=O)C1=C[C@]23C[C@@H](C)CC[C@@H]2[C@@]2(C)CC[C@@H](C(C)C)[C@@](O)(O3)[C@@H]12`, the Potency entry in experiment [4], in experiment [6], in experiment [18], in experiment [9], in experiment [20] and in experiment [12] was “inactive” each time. Further, in [19], the Potency result is “inactive”. For the same molecule, the Potency in [7] is 18.7 µM (active); in experiment [14], 34.3 µM (active). In addition, in experiment [11], the result was inactive.

Turning to `COc1cc(/C=C/C(=O)OC[C@@H](Cc2ccc(O)c(OC)c2)[C@@H](COC(=O)/C=C/c2ccc(O)c(OC)c2)Cc2ccc(O)c(OC)c2)ccc1O`, the Potency was 23.6 µM (active) in [1]; 8.41 µM (active) in experiment [2]; 9.35 µM (active) in [3]; 11.8 µM (active) in [17]; 11.8 µM (active) in experiment [4]; 13.2 µM (active) in [7]. The Potency in [9] was 14.8 µM (active); in [20], 7.47 µM (active); in experiment [14] it was 3.43 µM (active). Also, the Potency result in [6], in [18], in [12] and in [13] was “inactive” throughout. Moreover, the molecule was called inactive in [10].

For the molecule `C/C1=C/[C@@H](C)[C@H](O)[C@@H](O)/C=C/CC/C=C/C(=O)O[C@@H]1[C@H](C)C(=O)/C=C/CC1CC(=O)NC(=O)C1`, the Potency result in [2], in experiment [4], in experiment [5], in experiment [7], in experiment [18] and in experiment [12] was “inactive” in each case. Further, the Potency result in experiment [19] and in experiment [14] was “inactive” each time. Moreover, the Potency in [3] is 13.2 µM (active); in experiment [8], 18.7 µM (active); in [20], 16.7 µM (active). In addition, the outcome in experiment [10] and in experiment [15] was inactive.
